# Data published in PubChem BioAssay (NCI).
# The panel holds about 83,000 compounds, 20% with a hit somewhere; the sample as a whole holds those more often.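 Each cell line was grown in a 96-well plate and treated with one concentration of compound for 48 hours. Values below 10 were considered active.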 A number with no mark means an inactive call. Activity calls are given as the source filed them.
# Tests used:
# Assay in all cases: NCI-60 one-dose screen, 48 h (100 = growth as untreated, 0 = no growth, -100 = all killed)
# Conditions in all cases: 10 µM
# [1] = tested on: NCI-H23 lung
# [2] = tested on: NCI-H226 lung
# [3] = tested on: NCI-H322M lung
# [4] = tested on: HOP-62 NSCLC
# [5] = tested on: NCI-H460 lung
# [6] = tested on: HOP-92 NSCLC
# [7] = tested on: A549/ATCC NSCLC
# [8] = tested on: 786-0 renal
# [9] = tested on: COLO 205 colon
Compound,growth [1],growth [2] [%],growth [3],growth [4] [%],growth [5],growth [6],growth [7] [%],growth [8],growth [9] [%]
O=C(O)c1ccc(S(=O)(=O)O)cc1,101%,99.6,98.8%,99.3,109%,76.3%,91.5,89.7%,129
CCOc1ccc(/C=C/C(=O)c2ccccc2)cc1,106%,114,132%,102,103%,82.6%,97.5,89.8%,116
CC1(C)Nc2cccc3c(N=Nc4ccc(N=Nc5ccccc5)c5ccccc45)ccc(c23)N1,85.1%,94,91.4%,93.1,92.1%,82.6%,99.3,122%,89.2
OC1CCCc2ccccc21 (stereo not given),104%,104,89.6%,104,101%,112%,51.3,103%,115
O=C(c1ccc(O)cc1)c1ccc(O)cc1,106%,98.1,95.3%,97.8,108%,98%,96.9,98.8%,108
CCCCCCCO,106%,94.7,92.6%,98.8,110%,88.7%,102,110%,118
CO[C@H]1C[C@@H]2CC[C@@H](C)[C@@](O)(O2)C(=O)C(=O)N2CCCC[C@H]2C(=O)O[C@H]([C@H](C)C[C@@H]2CC[C@@H](O)[C@H](OC)C2)CC(=O)[C@H](C)C=C(C)[C@@H](O)[C@@H](OC)C(=O)[C@H](C)C[C@H](C)/C=C/C=C/C=C1C,45.4%,62.2,71.6%,60.7,45.1%,30.7%,39,46.9%,61.3
O=C1OC(c2ccc(F)cc2)CC1CN1CCOCC1 (stereo not given),98.8%,107,102%,101,108%,94.5%,100,105%,93.1
O=C(O)c1ccccc1NCc1ccco1,90.9%,92.6,102%,95.7,102%,108%,102,97.2%,126
Nc1ccc(NC(=O)c2cccc(N)c2)cc1,96.7%,99.1,95.2%,86.5,101%,81.1%,47.6,101%,114
O=C(NN=C1CCCCC1)C(=O)NN=C1CCCCC1,105%,101,124%,98.1,117%,101%,116,105%,106
CCCCOC(OCCCC)c1ccccc1,95%,107,104%,117,109%,101%,91.4,105%,112
CCS(=O)(=O)c1cc(=O)[nH]c(=O)[nH]1,99.9%,107,87.4%,106,106%,162%,102,100%,113
OC(c1ccccn1)C(O)c1ccccn1 (stereo not given),97.5%,110,96.8%,104,114%,98.9%,95.3,99.5%,105
COc1cccc(COC(=O)Nc2ccccc2)c1OC,110%,96.6,101%,100,103%,109%,94.5,98.9%,114
Oc1ccc(Cc2ccccc2)c2cccnc12,7.91% (active),75.7,-2.54% (active),18.3,0.164% (active),-0.901% (active),16.2,-1.42% (active),96.5
Cc1ccc(O)c(C(=O)c2ccccc2)c1,98.4%,104,138%,114,113%,93.8%,95.9,111%,113
COc1ccccc1C1OC2=Nc3cc(C)c(C)cc3NC2C1=O (stereo not given),79%,21.7,80.3%,47.9,14.1%,67.7%,67.6,14%,79.1
O=C(Nc1cc(-c2ccccc2)[nH]n1)c1ccc(Cl)cc1,87.8%,88.4,79.4%,88.3,56%,81.4%,70.3,79.5%,104
CCOC(=O)Nc1nn[nH]n1,102%,107,129%,113,99.9%,97.3%,103,105%,107
O=C(NCCNC(=O)c1ccc(Cl)cc1Cl)c1ccc(Cl)cc1Cl,114%,101,113%,87.6,105%,71.8%,104,107%,129
C=CC[N+](C)(C)C,103%,93.6,108%,107,104%,86%,100,102%,120
CCOC(=O)C(CCC(C)C)C(=O)OCC,103%,98.2,112%,105,106%,93.6%,102,113%,110
CC(=O)C1CCCCC1,103%,89.9,105%,96,102%,77.5%,97.2,98.8%,101
c1ccc(Cc2ccccc2)cc1,107%,112,96.2%,101,109%,59.2%,39.8,92.7%,125
CNC(=S)NC(C)(C)C,104%,102,98.4%,101,113%,83.1%,98.3,101%,119
COC(=O)CCCCC1=CCC2C(=O)C=C(O)C2C1 (stereo not given),100%,102,92.4%,91.8,105%,85.2%,98.7,99.9%,111
O=C(Nc1ccccc1C(=O)NCC1CC1)c1cccs1,109%,88.1,126%,103,105%,71.6%,102,101%,116
CC(=O)c1cc2c(cc1F)C(C)(C)CCC2(C)C,90.6%,96.9,96.8%,112,107%,88%,89,103%,102
Brc1cnc2ccccc2c1,103%,105,106%,100,109%,95.1%,104,109%,100
